Assay results taken from PubChem BioAssay (NCI).
The panel holds about 83,000 compounds, 20% with a hit somewhere; the sample as a whole holds those more often.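 96-well plates, one dose, 48 hours. Percent growth reported; active if below 10.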 Values without a mark were called inactive. Calls of active or inactive are those of the source.

Tests used:
Assay in all cases: NCI-60 one-dose screen, 48 h (100 = growth as untreated, 0 = no growth, -100 = all killed)
Conditions in all cases: 10 µM unless noted
[1] = system: SK-MEL-2 melanoma
[2] = system: EKVX NSCLC
[3] = system: SN12C renal
[4] = system: UO-31 renal
[5] = system: TK-10 renal
[6] = system: ACHN renal
[7] = system: A498 renal
[8] = system: CCRF-CEM leukemia
[9] = system: MOLT-4 leukemia

Row | Structure (SMILES) | growth [1] | growth [2] | growth [3] | growth [4] | growth [5] | growth [6] | growth [7] [%] | growth [8] | growth [9]
1 | C[C@H]1C=C(C[C@@H](O)CC#CC#CCCCCC[C@@H](O)[C@H]2CCC(=O)O2)C(=O)O1 | 118% | 96.7% | 105% | 81.2% | 115% | 103% | 107 | 106% | 114%
2 | CC(C(C(=O)N1CCCCC1)N1CCCCC1)N1CCCCC1 (stereo not given) | 111% | 112% | 102% | 94.9% | 101% | 116% | 119 | 116% | 79.8%
3 | CCOC(=O)C(C)(CSSCC(C)(NC(=O)c1ccc2ccccc2c1)C(=O)OCC)NC(=O)c1ccc2ccccc2c1 (stereo not given) | 107% | 90.3% | 104% | 80.6% | 103% | 102% | 136 | -42.5% (active) | 53.1%
4 | COc1ccc(SC2c3ccc(O)cc3Oc3nc(N)c(C#N)c(N)c32)cc1 (stereo not given) | 98.1% | 79% | 54.3% | 71.1% | 73% | 97.7% | 84.7 | 31.8% | 67.7%
5 | COc1ccc(/C=N/C2=NNC(C)(c3ccccc3O)N2C(Cc2c[nH]c3ccccc23)C(=O)O)cc1 (stereo not given) | 20.2% | 27.5% | 34.4% | 32.1% | 70.4% | 46.5% | 46.5 | 19.7% | 14.4%
6 | Cc1cc2c(cc1C)N(C(=O)CCl)CCN2C(=O)CCl | -68.1% (active) | -23% (active) | -38.4% (active) | -81.5% (active) | -96.9% (active) | -81.6% (active) | 85 | -28.8% (active) | 1.2% (active)
7 | N#CC1=C(N)Oc2c(ccc3ccccc23)C1c1cc(=O)oc2ccc(Cl)cc12 (stereo not given) | 43.6% | 44.5% | 47.5% | 50.9% | 71.4% | 50.8% | 23.4 | 18.6% | 20.8%
8 | CC1=C2C(=C[C@@](C)(CO)[C@@H]2OC(=O)N(C)CCN(C)C(=O)OC(C)(C)C)C(=O)[C@](C)(O)C12CC2 | 71.4% | 78.5% | 73% | -60.4% (active) | 68.1% | -52.5% (active) | 97 | 74.6% | 89.7%
9 | COc1ccc(-c2coc3c(CO)c(O)ccc3c2=O)cc1 | 19.2% | 72.1% | 10.1% | 24.3% | 75.2% | 20.8% | 68.6 | 45.2% | 91.3%
10 | CCCCNC(=O)Oc1ccc(/C(=C(/CC)Cc2ccccc2)c2ccc(OCCCN(C)C)cc2)cc1 | 86.8% | 67.5% | 82.8% | 60.5% | 91.9% | 92.5% | 76.2 | 77.1% | 63.4%
11 | c1cncc(-c2nc3ccccc3[nH]2)c1 | 106% | 120% | 89.8% | 82.3% | 148% | 91% | 84.4 | 110% | 97.4%
12 | COc1ccc(/C=C/C(=O)/C=C(/C=C/c2ccc(OC)c(OC)c2OC)OB(F)F)c(OC)c1OC | 76% | 65.8% | 20.6% | 16.8% | 35.6% | -16.4% (active) | 95.1 | -2.62% (active) | 3.43% (active)
13 | COc1ccc(C2=NN(C(=O)COc3ccc(Cl)cc3)C(O)(c3cc(F)c(Cl)cc3Cl)C2)cc1 (stereo not given) | 99.2% | 80.5% | 119% | 74.7% | 89.5% | 104% | 95.3 | 7.54% (active) | 77.3%
14 | CN1CCN(C(=O)/C=C/c2ccc([N+](=O)[O-])o2)CC1 | 59.5% | 132% | 91% | 79.3% | 159% | 63.7% | 76 | 56.4% | 59.9%
15 | N#Cc1c(N)nc2c(c1N)C(c1ccc(Cl)cc1)C1=C(CCCC1=O)N2c1sc2c(c1C#N)CCCC2 (stereo not given) | 95.8% | 93.7% | 95.4% | 95.9% | 89.2% | 96.8% | 100 | -34% (active) | 90%
